The full ranking holds about 33,000 sequences; the median of “E-score (-0.5 to 0.5)” is about -0.012, and the highest 2% start at about 0.27. The sample as a whole holds a higher share of the highest values than the screen did.
Each sequence was assayed against T1, Vhr1 (UniProt P40522) (assay: PBM E-score (8-mer binding enrichment) (E-score (-0.5 to 0.5)); higher = stronger / more preferred TF binding). Conditions: protein concentration: 200 nM; construct: GST-full length.
T1 sequence: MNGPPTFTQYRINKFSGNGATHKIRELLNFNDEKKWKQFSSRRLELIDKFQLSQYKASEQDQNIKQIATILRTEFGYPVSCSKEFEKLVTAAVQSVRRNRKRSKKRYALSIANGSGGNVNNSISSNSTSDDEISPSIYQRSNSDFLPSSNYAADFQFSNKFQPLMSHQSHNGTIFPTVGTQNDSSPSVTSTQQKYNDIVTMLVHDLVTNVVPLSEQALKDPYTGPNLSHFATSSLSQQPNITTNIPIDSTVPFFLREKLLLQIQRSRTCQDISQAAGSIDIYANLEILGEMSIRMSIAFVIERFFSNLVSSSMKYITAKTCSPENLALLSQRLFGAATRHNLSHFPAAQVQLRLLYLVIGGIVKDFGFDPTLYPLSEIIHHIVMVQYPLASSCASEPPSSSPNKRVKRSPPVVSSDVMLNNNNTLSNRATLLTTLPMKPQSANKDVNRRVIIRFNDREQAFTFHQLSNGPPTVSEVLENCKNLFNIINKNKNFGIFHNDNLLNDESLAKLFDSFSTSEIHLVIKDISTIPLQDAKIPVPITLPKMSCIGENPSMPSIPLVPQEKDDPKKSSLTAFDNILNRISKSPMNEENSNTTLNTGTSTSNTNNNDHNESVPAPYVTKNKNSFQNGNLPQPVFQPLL
Protocol: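 Universal 'all 10-mer' protein binding microarrays (Agilent AMADID 015681) probed with GST-tagged S. cerevisiae TFs (full-length or DBD) made by in vitro transcription/translation (PURExpress), about 100-200 nM. Bound TF was detected with fluorescent anti-GST. Each ungapped 8-mer (which stands for itself and its reverse complement) is scored by the PBM enrichment score (E-score), a modified Wilcoxon-Mann-Whitney statistic from -0.5 to +0.5, computed with the Universal PBM Analysis Suite. Scale: above 0.35 generally sequence-specific binding.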

Sequence | PBM E-score
CACTATGA | 0.173
GATTCACA | 0.326
GGTGCTAA | -0.166
AATTTAGT | 0.256
CTGGGTCA | 0.11
AGCTTGTA | -0.0135
GTAACCAA | 0.103
AATCACTC | 0.115
AAGTCACT | 0.209
ATATCATA | 0.216
GTCTTCAC | -0.058
ATTATACA | 0.00881
GAGATTTA | -0.176
CATGTATA | 0.28
TCGTCACA | 0.0377
GTGACTTA | 0.259
CAAGATAA | 0.0275
ACCATAGT | 0.0959
ACTCAGCG | 0.133
GCAATGGA | -0.128
CTTAACCC | -0.213
CAGAATGA | 0.0955
ACCCCTGA | 0.143
ACTACAAT | 0.277
AGAGTCCC | -0.205

Sequence | PBM E-score
AACCCCTA | -0.0392
GACTACCA | 0.306
ACACAGAC | 0.25
AATGAGTG | 0.157
AACAGACA | 0.285
CATCCTCG | 0.124
AGTGATAC | 0.237
CAAGCTCG | 0.0842
CCACTCGA | 0.0905
ACCCTAAT | -0.0655
AGTCAGAT | 0.27
CATAACGA | 0.0162
AAAGTCAG | 0.119
ACGTTGAC | 0.0527
CAAGACTC | 0.295
AGACCTCT | -0.143
CGTGACGA | 0.00499
CTGACTTA | 0.187
GCATCACC | -0.0259
TCGTCGCA | 0.111
CGGCCGAA | 0.185
CCGATCAC | 0.0847
CCGTCATA | 0.139
CGGAACCA | 0.343
AAACCTAA | -0.0619

Sequence | PBM E-score
GACTCCAC | 0.346
GCACAGAA | -0.0823
CCATTCAA | 0.0103
GTCCATCA | -0.104
CGAAGAAC | 0.0807
AAGAGTCG | 0.281
CGGCAGCA | -0.0628
GATACATA | 0.332
ATCTGATC | 0.085
ATTAGTTA | 0.143
ATTGTTCC | 0.127
CAATTTTC | -0.0832
ATTAGCTA | 0.0108
GAGTAACC | 0.106
ACGCGCGC | 0.107
GTGGGTGA | 0.331
CATGCTCC | -0.08
GGTCACAA | 0.0224
CGGAATCC | 0.0628
AGGAGGGC | -0.11
ACACGACC | 0.109
GAGTACTC | 0.345
GTGGGGTA | 0.22
ATATTGGG | -0.038
ATTAGTCG | 0.279

Sequence | PBM E-score
AGTCACCG | 0.418
ATCATTAA | 0.0987
CATACCCA | 0.271
CTGATACA | 0.0817
GTGTCTTA | 0.0499
AGCATCAG | 0.0568
CCTACACG | -0.0152
GGCGGGGA | 0.409
ATAAGGGA | -0.137
AGTCAGAA | 0.18
ACCGGACT | -0.0358
ACACATAG | 0.102
TATATTCA | 0.0779
ACCTGGAC | 0.0512
ACACACAT | 0.275
CATGCATC | 0.28
ATTCATCC | 0.0498
CGCACCAG | 0.302
CACGAGTC | 0.324
ACCATGTC | 0.144
GCGACCCC | 0.0605
AGCAGCGG | 0.0635
GTGTGTTA | 0.278
AAGAGGGT | -0.255
ATAGGGGC | -0.0513

Sequence | PBM E-score
CAGGAATC | 0.313
CCTCACCA | -0.00516
GGTCATTA | -0.0362
GTAGTCAA | 0.262
AACGAGCA | -0.0591
AGGAACCT | -0.0548
TGGTTCAA | 0.289
AAAGTAGG | -0.0386
AGGACTGG | 0.113
AGGATGAC | 0.112
AATCCTAC | -0.159
ACGGGTCA | -0.077
CTCCCTAA | -0.107
ACTCATGA | 0.369
AGCACTGG | -0.0591
AATTCACG | -0.0883
AGTATGAA | 0.203
GGGCTTGA | -0.125
AGCTAGGA | 0.117
AAGCCACT | -0.0197
ACACTTCG | 0.0579
GGTAATCA | 0.288
AAGTCAGC | 0.281
AGACTCCG | 0.225
AGGCAGCC | -0.0232

Sequence | PBM E-score
GCACCGCA | 0.0151
CGTCACAC | -0.021
AAAGTCAT | 0.256
CTTATACC | -0.0429
CTGGAGAC | 0.0265
GATCATCC | 0.141
GATAATCC | -0.112
CAAGTCAA | -0.0643
AGTGATTG | 0.343
GATAATGC | 0.114
CTCAGTGA | 0.111
ATAACTCG | 0.0214
ACATATCA | 0.281
GTAATGTA | -0.131
CCGCCTTC | 0.0298
CGAAGTCA | 0.203
TGAATCCA | 0.185
AATCAAGT | 0.174
CGTTGCCC | -0.166
GCCCGCCC | 0.137
GCTAGAAA | -0.0866
TAACACGA | 0.212
AGTTAGTC | 0.291
GCTGAGCC | 0.28
CACCCACG | 0.249

Sequence | PBM E-score
CTACTGAA | 0.132
AAGCTTTA | -0.237
ATTCGGTG | 0.106
AATCATTG | 0.283
CCTGATTC | 0.367
GTCATGAC | 0.31
AGCGGTCG | -0.301
CGGACTAA | 0.102
TCACCCAA | 0.177
GGAGATCC | -0.0359
GTGATTCA | 0.408
ATGTGTGC | 0.12
CGTCATAA | 0.016
CGTGTCAG | 0.037
CCGTGCCG | -0.00022
AGTCTACC | -0.0695
AAGTCACA | 0.246
GGGACACC | -0.0207
AGAGCGCC | -0.134
ACTAGTCC | 0.133
CCCCTACG | -0.139
CTGATTGC | 0.035

— the supplement of paper PMC3334620
